PubChem BioAssay (NCI)
This is part of a sample that, as a whole, favours compounds with a hit. Of some 83,000 tested, about 20% had one in any assay.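 For each line, cells grew in 96-well plates with the test compound present at a single concentration for 48 hours.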 Unmarked numbers belong to inactive results. The source made the active and inactive calls. How the source made its calls: active means growth percent below 10; inactive means the rest.

Assays:
Test in all cases: NCI-60 one-dose screen, 48 h (100 = growth as untreated, 0 = no growth, -100 = all killed)
Settings in all cases: 10 µM
NCI-H23 lung = tested on: NCI-H23 lung
NCI-H226 lung = tested on: NCI-H226 lung
NCI-H322M lung = tested on: NCI-H322M lung
HOP-62 NSCLC = tested on: HOP-62 NSCLC
NCI-H460 lung = tested on: NCI-H460 lung
NCI-H522 lung = tested on: NCI-H522 lung
A549/ATCC NSCLC = tested on: A549/ATCC NSCLC
786-0 renal = tested on: 786-0 renal
COLO 205 colon = tested on: COLO 205 colon
DU-145 prostate = tested on: DU-145 prostate
K-562 leukemia = tested on: K-562 leukemia
MALME-3M melanoma = tested on: MALME-3M melanoma
MDA-MB-231 breast = tested on: MDA-MB-231 breast
RXF 393 renal = tested on: RXF 393 renal
SF-268 CNS = tested on: SF-268 CNS
SF-295 CNS = tested on: SF-295 CNS
SF-539 CNS = tested on: SF-539 CNS
UACC-257 melanoma = tested on: UACC-257 melanoma
M14 melanoma = tested on: M14 melanoma
HCT-15 colon = tested on: HCT-15 colon

Row | SMILES | growth (NCI-H23 lung) | growth (NCI-H226 lung) | growth (NCI-H322M lung) | growth (HOP-62 NSCLC) | growth (NCI-H460 lung) | growth (NCI-H522 lung) | growth (A549/ATCC NSCLC) | growth (786-0 renal) | growth (COLO 205 colon) | growth (DU-145 prostate) | growth (K-562 leukemia) | growth (MALME-3M melanoma) | growth (MDA-MB-231 breast) | growth (RXF 393 renal) | growth (SF-268 CNS) | growth (SF-295 CNS) | growth (SF-539 CNS) | growth (UACC-257 melanoma) | growth (M14 melanoma) | growth (HCT-15 colon)
1 | Nc1nc(N=Nc2ccc(O)cc2)cc(=O)[nH]1 | 101% | 114% | 104% | 102% | 107% | 112% | 111% | 105% | 106% | 116% | 106% | 96.4% | 98.7% | 74.4% | 111% | 94.9% | 96.6% | 112% | 101% | 101%
2 | Cn1c([N+](=O)[O-])cnc1/C=C1\Oc2ccc(Cl)cc2C1=O | -12.7% (active) | -27.2% (active) | 11.4% | -17.2% (active) | -44.3% (active) | -50.3% (active) | -40.9% (active) | -23.2% (active) | -41.6% (active) | -17.1% (active) | 1.86% (active) | -55% (active) | -22.5% (active) | -70.5% (active) | -32.1% (active) | -17.3% (active) | -50.3% (active) | -41.7% (active) | -33% (active) | -8.74% (active)
3 | C/C(=N\Nc1nc2ccccc2s1)c1ccncn1 | 42.3% | 41.9% | 46.2% | 41.3% | 23.2% | 4.38% (active) | 50.6% | 38.3% | 7.12% (active) | 28.3% | 0.401% (active) | 43.2% | 31.3% | 9.64% (active) | 45.5% | 39.3% | 40.8% | 55.6% | 34.9% | 18.6%
4 | Nc1ncnc2[nH]c(=O)[nH]c12 | 103% | 87.7% | 103% | 97.9% | 95.5% | 105% | 118% | 102% | 132% | 99.5% | 46.5% | 104% | 91.4% | 22.1% | 89% | 85.1% | 87% | 103% | 94.6% | 96.3%
5 | N#CCCN1C/C(=C/c2ccc(Br)cc2)C(=O)/C(=C/c2ccc(Br)cc2)C1 | -30.8% (active) | -77.6% (active) | -23.2% (active) | -59.4% (active) | -55.2% (active) | -68.4% (active) | -37.6% (active) | -67.9% (active) | -93.9% (active) | -48.4% (active) | 3.42% (active) | -48.4% (active) | -39.4% (active) | -89.1% (active) | -36.2% (active) | -20.2% (active) | -55.1% (active) | -33.5% (active) | -55.1% (active) | 0.513% (active)
6 | COc1ccc(C2=NN(C(=O)c3ccc(S(C)(=O)=O)cc3)C(c3ccc(OC)c(OC)c3)C2)c(OC)c1 (stereo not given) | 104% | 85.5% | 93.9% | 74.4% | 107% | 86.6% | 91.7% | 99.8% | 111% | 98% | 77.2% | 113% | 95.2% | 105% | 89% | 98.7% | 102% | 92.2% | 103% | 99.4%
7 | COc1ccc(OC)c(/C=C/c2nc(SCc3ccccc3)n(-c3ccc(Cl)cc3)n2)c1 | 54.3% | 72.7% | 82.9% | 79.4% | 24.4% | 66.6% | 46.5% | 48.8% | 114% | 77.7% | 18.2% | 34.9% | 67.1% | 82.8% | 57.7% | -15.4% (active) | 44.2% | 74% | 14.1% | 34%
8 | COc1ccc(-c2nn(-c3cccc(NC(=O)Nc4cccc(C(F)(F)F)c4)c3)cc2-c2ccncc2)cc1Cl | 5.45% (active) | 25.7% | 24.4% | 25.2% | 2.43% (active) | -6.94% (active) | 7.5% (active) | 24.2% | 1.37% (active) | 22% | 8.89% (active) | -10.4% (active) | 1.25% (active) | 23.2% | 23.5% | 5.07% (active) | 16.2% | -5.98% (active) | 4.56% (active) | 23.5%
9 | COc1ccc(-c2nn(-c3cccc(NC(=O)c4cc(C(F)(F)F)cc(C(F)(F)F)c4)c3)cc2-c2ccncc2)cc1Cl | 81.1% | 78.3% | 73.1% | 88.1% | 62.3% | 14.8% | 53.1% | 81.2% | 90.7% | 83.7% | 31.3% | 42.5% | 74% | 62.8% | 72.6% | 53.9% | 67.4% | 62% | 64% | 73.7%
10 | OCC1OC(n2cnc3c(N/N=C\c4ccccn4)ncnc32)C(O)C1O (stereo not given) | 27.1% | 11.3% | 7.28% (active) | 10% | 1.62% (active) | 38.7% | 24.6% | 16.2% | 22.7% | 17.7% | 17.6% | -14.6% (active) | 42.5% | 33.4% | 21.5% | -1.12% (active) | 9.72% (active) | 38% | 8.81% (active) | 25.8%
11 | N#CCCN1C/C(=C/c2ccc(Cl)cc2)C(=O)/C(=C/c2ccc(Cl)cc2)C1 | -29.9% (active) | -56.8% (active) | -22.1% (active) | -58% (active) | -49.9% (active) | -82.2% (active) | -35.9% (active) | -70.5% (active) | -84.3% (active) | -30.7% (active) | 3.1% (active) | -52.8% (active) | -18.5% (active) | -94.3% (active) | -38.6% (active) | -22.3% (active) | -50% (active) | -53.4% (active) | -44.1% (active) | 2.04% (active)
12 | Cc1ccc(-c2n[nH]c(=O)c3noc(-c4ccc(C)cc4)c23)cc1 | 61.8% | 80.9% | 49.5% | 29.2% | 17.3% | 16.4% | 36.8% | 48.4% | -25.1% (active) | 25.2% | 13.2% | 26.4% | 58.1% | 38% | 53.5% | 49.3% | 3% (active) | 55.9% | 28.8% | 33.1%
13 | Cc1cc(=O)n2nnc3c4ccccc4ccc3n12 | 94% | 59.8% | 96.3% | 70% | 83.9% | 87.9% | 60.2% | 89.8% | 8.79% (active) | 98.8% | 24.7% | 81.2% | 71.4% | 98% | 84% | 104% | 82.3% | 81.1% | 92.4% | 51.4%
14 | ClCC#CCSc1ncnc2c1ncn2CC#CCCl | -6.61% (active) | -13.6% (active) | 15.3% | -58.4% (active) | 1.04% (active) | -56% (active) | 46.5% | 13.3% | 54.4% | -20.9% (active) | 17.5% | -46.3% (active) | 20.2% | -65.9% (active) | -22.4% (active) | 8.11% (active) | 26% | 55% | 2.78% (active) | 30.1%
15 | O=C(Nc1cccc(-n2cc(-c3ccncc3)c(-c3ccc(O)c(Cl)c3)n2)c1)Nc1cccc(C(F)(F)F)c1 | -5.75% (active) | 57.5% | -10.3% (active) | -3.45% (active) | -4.53% (active) | -6.25% (active) | -6.05% (active) | 14.9% | 22.7% | 12.8% | 2.72% (active) | -24.1% (active) | -22.1% (active) | -11.7% (active) | 9.04% (active) | -12.6% (active) | -8.84% (active) | -19% (active) | -8.16% (active) | 14.9%
16 | Nc1ncn(C2OC(CO)C(O)C2O)c(=O)n1 (stereo not given) | 30.3% | 29% | -0.0643% (active) | -23% (active) | -1.43% (active) | -12.7% (active) | 20.7% | 12.2% | 2.62% (active) | -9.86% (active) | -24% (active) | 15.1% | 0.46% (active) | 10.6% | 23.9% | 15.4% | -24.4% (active) | 14.8% | 1.16% (active) | -15.3% (active)
